# Assay results: PubChem BioAssay (EPA / NIEHS)
# “And” between values parts separate entries of the source, which are not always exact repeats. Equal entries are not always repeated. Records with an inconclusive call do not appear. The source holds several records for some structures; these can differ, active in one and inactive in another. The source made the active and inactive calls. Rule for the calls, unless noted: active = hit-call score of the fitted dose curve at least 0.9, where 1 is the maximum; inactive = score below 0.9.
# Columns and labels:
# [1] = biological target: Paired box protein Pax-6 (Homo sapiens) (UniProt P26367); test: ATG_Pax6_CIS: Attagene CIS-FACTORIAL HepG2 Assay for human Paired Box 6 (PAX6) (AID 2282956); conditions: HepG2 CIS-FACTORIAL PAX6 reporter transcription, RNA readout; actives raise or lower the signal
# Paired box protein Pax-6 (Homo sapiens), sequence (P26367 whole entry, looked up): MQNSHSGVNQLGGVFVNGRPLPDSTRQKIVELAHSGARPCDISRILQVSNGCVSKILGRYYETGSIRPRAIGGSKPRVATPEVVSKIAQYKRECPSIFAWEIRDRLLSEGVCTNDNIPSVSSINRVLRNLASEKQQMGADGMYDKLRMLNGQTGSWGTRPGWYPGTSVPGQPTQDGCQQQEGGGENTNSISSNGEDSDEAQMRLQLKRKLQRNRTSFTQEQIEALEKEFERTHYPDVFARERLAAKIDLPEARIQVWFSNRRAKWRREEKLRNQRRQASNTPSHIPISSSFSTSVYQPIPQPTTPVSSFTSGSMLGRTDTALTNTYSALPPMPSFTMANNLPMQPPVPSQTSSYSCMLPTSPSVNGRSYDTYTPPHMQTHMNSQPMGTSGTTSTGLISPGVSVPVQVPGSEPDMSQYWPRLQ
# How it was run: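 Transient MRTU transfection of HepG2 → compound exposure 24 h → TriZol RNA, oligo(dT) RT → PCR, 6-FAM primer extension, HpaI cut → capillary electrophoresis; activity fitted both directions against DMSO.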
# [2] = ATG_PXRE_CIS: Attagene CIS-FACTORIAL HepG2 Assay for human Pregnane X Receptor Element (PXRE) (AID 2282957); conditions: HepG2 Attagene CIS-FACTORIAL PXRE reporter, mRNA; actives raise or lower the signal
# How it was run: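 Cis-element reporter mRNA in human hepatoma HepG2 cells is measured 24 h post-dosing by RT-PCR, primer-extension labeling and capillary electrophoresis; gain or loss of signal is fitted relative to DMSO.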
# [3] = ATG_RORE_CIS: Attagene CIS-FACTORIAL HepG2 Assay for human RAR-related Orphan Receptor Element (RORE) (AID 2282959); conditions: HepG2 Attagene cis-factorial RORE reporter, mRNA; actives raise or lower the signal
# How it was run: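 Transiently transfected HepG2 reporter cells were treated 24 h. Reporter transcripts were detected by RT-PCR and capillary electrophoresis, with bidirectional fitting against DMSO.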
# [4] = ATG_Sox_CIS: Attagene CIS-FACTORIAL HepG2 Assay for human SRY-box transcription factor (SOX) (AID 2282960); conditions: HepG2 Attagene cis-factorial SOX reporter, mRNA; actives raise or lower the signal
# How it was run: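 Gain- or loss-of-signal endpoint, fitted bidirectionally with DMSO as negative control. Based on reporter mRNA from transfected HepG2 cells harvested 24 h post-treatment and quantified via RT-PCR and capillary electrophoresis.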
# [5] = biological target: Transcription factor Sp1 (Homo sapiens) (UniProt P08047); test: ATG_Sp1_CIS: Attagene CIS-FACTORIAL HepG2 Assay for human Specificity Protein 1 (Sp1) (AID 2282961); conditions: HepG2 Sp1 cis-reporter transcription, actives raise or lower the signal
# Transcription factor Sp1 (Homo sapiens), sequence (P08047 whole entry, looked up, the tested form may be a part): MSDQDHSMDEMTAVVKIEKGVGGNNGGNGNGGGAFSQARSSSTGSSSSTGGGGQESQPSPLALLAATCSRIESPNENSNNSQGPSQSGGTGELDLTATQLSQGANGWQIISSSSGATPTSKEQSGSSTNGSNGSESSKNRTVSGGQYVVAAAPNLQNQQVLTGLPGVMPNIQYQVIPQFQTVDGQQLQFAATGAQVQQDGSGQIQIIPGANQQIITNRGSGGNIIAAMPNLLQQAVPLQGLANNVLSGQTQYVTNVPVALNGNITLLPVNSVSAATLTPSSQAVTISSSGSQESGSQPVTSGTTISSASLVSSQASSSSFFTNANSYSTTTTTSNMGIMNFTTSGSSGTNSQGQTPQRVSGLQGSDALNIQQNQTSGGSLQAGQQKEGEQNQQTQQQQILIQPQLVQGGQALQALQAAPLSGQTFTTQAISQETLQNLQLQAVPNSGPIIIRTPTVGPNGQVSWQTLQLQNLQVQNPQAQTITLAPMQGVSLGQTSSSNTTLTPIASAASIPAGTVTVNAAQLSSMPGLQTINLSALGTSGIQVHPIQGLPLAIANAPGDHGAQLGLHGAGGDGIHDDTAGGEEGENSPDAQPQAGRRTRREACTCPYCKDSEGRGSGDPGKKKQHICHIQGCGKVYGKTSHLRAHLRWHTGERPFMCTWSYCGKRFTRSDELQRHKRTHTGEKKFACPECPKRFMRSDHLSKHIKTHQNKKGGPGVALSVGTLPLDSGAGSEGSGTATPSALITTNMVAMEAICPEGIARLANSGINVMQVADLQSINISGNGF
# How it was run: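 Endpoint reflects endogenous Sp1 transcriptional activity, not an exogenous fusion protein: HepG2 cells with transfected cis-regulated reporters, 24 h dosing, RT-PCR/capillary electrophoresis mRNA read-out, DMSO-normalised bidirectional fit.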
# [6] = ATG_SREBP_CIS: Attagene CIS-FACTORIAL HepG2 Assay for human Sterol Regulatory Element Binding (SREBP) (AID 2282962); conditions: HepG2 Attagene cis-factorial SREBP reporter, mRNA; actives raise or lower the signal
# How it was run: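 Transfected HepG2 (cis-regulated reporter library, endogenous TFs) → compound 24 h → total RNA → oligo(dT) RT → reporter-specific PCR → FAM primer extension, HpaI cut → CE fluorescence. Fit bidirectional vs DMSO.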
# [7] = biological target: Signal transducer and activator of transcription 3 (Homo sapiens) (UniProt P40763); test: ATG_STAT3_CIS: Attagene CIS-FACTORIAL HepG2 Assay for human Signal Transducer and Activator of Transcription 3 (STAT3) (AID 2282963); conditions: HepG2, Attagene cis-factorial STAT3 reporter transcription; actives raise or lower the signal
# Signal transducer and activator of transcription 3 (Homo sapiens), sequence (P40763 whole entry, looked up): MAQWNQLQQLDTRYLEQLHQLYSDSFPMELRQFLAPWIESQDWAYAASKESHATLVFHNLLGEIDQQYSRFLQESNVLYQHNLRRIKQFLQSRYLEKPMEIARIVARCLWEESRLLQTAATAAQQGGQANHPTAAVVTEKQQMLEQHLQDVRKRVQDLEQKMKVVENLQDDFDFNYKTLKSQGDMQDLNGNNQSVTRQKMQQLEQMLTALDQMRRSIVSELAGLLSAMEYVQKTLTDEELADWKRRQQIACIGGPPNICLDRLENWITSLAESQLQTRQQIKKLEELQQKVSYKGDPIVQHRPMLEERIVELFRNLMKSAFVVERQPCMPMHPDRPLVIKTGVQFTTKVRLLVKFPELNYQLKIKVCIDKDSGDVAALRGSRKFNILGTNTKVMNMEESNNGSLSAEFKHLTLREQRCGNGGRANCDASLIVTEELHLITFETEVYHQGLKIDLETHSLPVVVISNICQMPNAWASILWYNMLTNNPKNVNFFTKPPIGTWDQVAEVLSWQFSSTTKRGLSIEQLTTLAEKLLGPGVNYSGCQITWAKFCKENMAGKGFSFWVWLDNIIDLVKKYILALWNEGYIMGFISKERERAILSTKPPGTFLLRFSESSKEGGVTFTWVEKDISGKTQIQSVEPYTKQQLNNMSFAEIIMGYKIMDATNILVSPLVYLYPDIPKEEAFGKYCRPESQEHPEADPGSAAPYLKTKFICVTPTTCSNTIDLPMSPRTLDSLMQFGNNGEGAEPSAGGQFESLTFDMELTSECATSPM
# How it was run: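 Transcript-level reporter assay. HepG2 transient MRTU transfection, 24 h exposure, fluorescence detection after RT-PCR and CE; DMSO baseline.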
# [8] = ATG_TA_CIS: Attagene CIS-FACTORIAL HepG2 Assay for human TA Basal Promoter (AID 2282964); conditions: HepG2 Attagene CIS-factorial TA basal promoter reporter; actives raise or lower the signal
# How it was run: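 Background-control readout: TA basal promoter reporter mRNA, fitted in both directions relative to DMSO. Measured by RT-PCR and capillary electrophoresis 24 hours after treating HepG2 human liver cells transiently carrying multiplexed cis-regulated reporter constructs.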
# [9] = ATG_TCF_b_cat_CIS: Attagene CIS-FACTORIAL HepG2 Assay for human T-Cell-Factor with beta-catenin (TCF/b-cat) (AID 2282965); conditions: HepG2 TCF/beta-catenin cis-reporter transcription, actives raise or lower the signal
# How it was run: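 HepG2 cells transiently transfected with multiple cis-promoter-regulated reporter transcription units, so endogenous transcription factor activity is measured. Reporter mRNA read 24 hours after dosing by RT-PCR, fluorescent labelling and capillary electrophoresis; bidirectional fitting against DMSO.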
# [10] = ATG_TAL_CIS: Attagene CIS-FACTORIAL HepG2 Assay for human TAL Basal Promoter (AID 2282966); conditions: HepG2 Attagene cis-factorial TAL promoter reporter; actives raise or lower the signal;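 note: background control endpoint measuring basal TAL promoter reporter mRNA not a specific factor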
# How it was run: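 In this cell-based multiplex, HepG2 liver cells bearing cis-promoter reporter constructs are dosed for 24 hours. Total RNA is reverse-transcribed and amplified, labelled fragments are sized by capillary electrophoresis, and signal changes are fitted bidirectionally versus DMSO.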
# [11] = ATG_TGFb_CIS: Attagene CIS-FACTORIAL HepG2 Assay for human Transforming Growth Factor (TGF) (AID 2282967); conditions: HepG2 Attagene CIS TGFb reporter, mRNA transcription; actives raise or lower the signal
# How it was run: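 Endogenous TGFB1-linked transcription factor activity read as reporter mRNA via RT-PCR and capillary electrophoresis, 24 h after dosing transiently transfected HepG2 cells. Gain or loss of signal fitted relative to DMSO.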
# [12] = ATG_VDRE_CIS: Attagene CIS-FACTORIAL HepG2 Assay for human Vitamin D Receptor Element (VDRE) (AID 2282968); conditions: HepG2 VDRE cis-reporter transcription, actives raise or lower the signal
# How it was run: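 RT-PCR/CE readout of reporter mRNA; HepG2, transient transfection, 24 h dosing; DMSO baseline; bidirectional analysis.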
# [13] = biological target: X-box-binding protein 1 (Homo sapiens) (UniProt P17861); test: ATG_Xbp1_CIS: Attagene CIS-FACTORIAL HepG2 Assay for human X-box Binding Protein 1 (XBP1) (AID 2282972); conditions: HepG2 XBP1 cis-element reporter, Attagene multiplex; actives raise or lower the signal
# X-box-binding protein 1 (Homo sapiens), sequence (P17861 whole entry, looked up): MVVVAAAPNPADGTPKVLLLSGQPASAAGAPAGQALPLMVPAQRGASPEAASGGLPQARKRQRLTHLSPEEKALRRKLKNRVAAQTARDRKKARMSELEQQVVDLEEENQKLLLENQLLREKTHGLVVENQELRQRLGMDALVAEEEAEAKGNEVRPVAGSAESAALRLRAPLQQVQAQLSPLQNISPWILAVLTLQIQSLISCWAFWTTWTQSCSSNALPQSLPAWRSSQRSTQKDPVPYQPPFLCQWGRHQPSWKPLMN
# How it was run: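 HepG2, transient MRTU transfection (cis-promoter driven), 24 h compound exposure. Total RNA → oligo(dT) RT → PCR → 6-FAM labeling → HpaI cut → CE. Bidirectional fit vs DMSO.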
# [14] = ATG_M_19_TRANS: Attagene TRANS-FACTORIAL HepG2 Assay for M19 Transcription Factor (Internal Marker) (AID 2282974; active = hit-call score of the fitted dose curve at least 0.9, where 1 is the maximum); conditions: HepG2 Attagene TRANS-FACTORIAL M19 internal marker reporter
# How it was run: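 Using RT-PCR and capillary electrophoresis, reporter mRNA from transiently transfected human HepG2 cells was quantified following 24 h exposure; activity was fitted in the positive direction against DMSO.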
# [15] = ATG_Hpa5_TRANS: Attagene TRANS-FACTORIAL HepG2 Assay for human GAL4-Hpa5 Hepatocyte Transcription Factor Basal Promoter (AID 2282975; active = hit-call score of the fitted dose curve at least 0.9, where 1 is the maximum;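 note: hits are increases in reporter mRNA over DMSO baseline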); conditions: HepG2 Attagene GAL4-Hpa5 transcription reporter
# How it was run: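 Basal-promoter GAL4 background control within the HepG2 trans-factorial panel of transiently transfected reporter units. Reporter mRNA is measured 24 h after dosing by RT-PCR and capillary electrophoresis, fitted for gain of signal versus DMSO.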
# [16] = ATG_PBREM_CIS: Attagene CIS-FACTORIAL HepG2 Assay for human Phenobarbital-responsive Enhancer Module (PBREM) (AID 2282955); conditions: HepG2 PBREM cis-reporter, Attagene multiplexed transcription; actives raise or lower the signal
# How it was run: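 Transfected liver-derived HepG2 cells exposed 24 h; PBREM reporter transcript quantified via RT-PCR and capillary electrophoresis, with activity in either direction referenced to DMSO.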
# [17] = ATG_PPRE_CIS: Attagene CIS-FACTORIAL HepG2 Assay for human Peroxisome Proliferator-activated Response Element (PPRE) (AID 2282958); conditions: HepG2 PPRE cis-element reporter, Attagene transcription factor profiling; actives raise or lower the signal
# How it was run: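 Measured endpoint: PPRE-controlled reporter mRNA, detected by RT-PCR and capillary electrophoresis fluorescence, from transiently transfected HepG2 cells 24 h after dosing. Curves fitted in both directions using DMSO baseline.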
# [18] = biological target: Estrogen receptor (Homo sapiens) (UniProt P03372); test: ATG_ERa_TRANS: Attagene TRANS-FACTORIAL HepG2 Assay for human Estrogen Receptor alpha (ERa) (AID 2282970; active = hit-call score of the fitted dose curve at least 0.9, where 1 is the maximum); conditions: HepG2 Attagene TRANS ERa GAL4 reporter, mRNA
# Estrogen receptor (Homo sapiens), sequence (P03372 whole entry, looked up, the tested form may be a part): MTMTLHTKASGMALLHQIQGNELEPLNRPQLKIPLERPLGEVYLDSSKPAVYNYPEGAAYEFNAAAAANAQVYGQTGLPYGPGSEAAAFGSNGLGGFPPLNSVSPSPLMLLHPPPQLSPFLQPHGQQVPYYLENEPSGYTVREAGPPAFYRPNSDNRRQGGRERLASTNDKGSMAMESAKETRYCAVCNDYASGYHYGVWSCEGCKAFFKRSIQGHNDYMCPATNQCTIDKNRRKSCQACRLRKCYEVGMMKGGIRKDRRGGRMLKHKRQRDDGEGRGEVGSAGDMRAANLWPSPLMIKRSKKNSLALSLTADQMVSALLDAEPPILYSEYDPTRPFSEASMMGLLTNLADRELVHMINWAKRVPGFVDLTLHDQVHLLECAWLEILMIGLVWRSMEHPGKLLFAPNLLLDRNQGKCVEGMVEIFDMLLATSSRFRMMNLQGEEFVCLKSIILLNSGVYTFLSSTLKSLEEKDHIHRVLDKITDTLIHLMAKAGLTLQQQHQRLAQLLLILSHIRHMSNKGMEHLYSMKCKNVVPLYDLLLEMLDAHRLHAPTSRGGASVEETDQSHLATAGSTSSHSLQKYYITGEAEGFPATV
# How it was run: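 After 24 h of compound treatment, RNA from HepG2 cells bearing transfected GAL4-UAS reporter constructs is converted to cDNA, amplified and fluorescently labelled. Capillary electrophoresis resolves the ERa-linked reporter; DMSO serves as negative control.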
# [19] = biological target: Nuclear receptor subfamily 1 group I member 3 (Homo sapiens) (UniProt Q14994); test: ATG_CAR_TRANS: Attagene TRANS-FACTORIAL HepG2 Assay for human Constitutive Androstane Receptor (CAR) (AID 2282969; active = hit-call score of the fitted dose curve at least 0.9, where 1 is the maximum;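 note: activators raise reporter mRNA above DMSO so AC50 marks induction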); conditions: HepG2 Attagene TRANS-FACTORIAL CAR reporter
# Nuclear receptor subfamily 1 group I member 3 (Homo sapiens), sequence (Q14994 whole entry, looked up, the tested form may be a part): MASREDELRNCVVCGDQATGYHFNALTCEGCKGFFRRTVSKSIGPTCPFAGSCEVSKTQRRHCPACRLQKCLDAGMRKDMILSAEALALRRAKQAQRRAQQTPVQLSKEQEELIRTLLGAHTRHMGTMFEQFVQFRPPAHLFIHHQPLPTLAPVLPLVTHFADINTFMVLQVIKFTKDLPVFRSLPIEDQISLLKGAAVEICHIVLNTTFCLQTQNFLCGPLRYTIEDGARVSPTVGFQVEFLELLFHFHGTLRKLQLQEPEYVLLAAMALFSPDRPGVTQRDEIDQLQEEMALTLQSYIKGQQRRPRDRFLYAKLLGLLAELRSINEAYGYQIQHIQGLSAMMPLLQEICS
# How it was run: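 HepG2 cells transiently transfected with multiplexed GAL4-UAS reporter units expressing chimeric NR-Gal4 proteins; compound exposure 24 h. Reporter mRNA measured by RT-PCR, 6-FAM labelling, HpaI digestion and capillary electrophoresis; gain-of-signal fitted against DMSO baseline.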
structure (smiles),measurement,setting,value
S=C(S)NCCNC(=S)S.[Mn+2].[S-]C([S-])=NCCN=C([S-])[S-].[Zn+2],AC50,[1],9.92 µM (active) and 15 µM (active) and 12 µM (active)
same,outcome,[1],inactive
same,AC50,[2],13.2 µM (active) and 13 µM (active) and 12.9 µM (active)
same,outcome,[2],inactive
same,AC50,[3],19.6 µM (active)
same,outcome,[3],inactive
same,AC50,[4],16.5 µM (active) and 23 µM (active) and 22.3 µM (active)
same,outcome,[4],inactive
same,outcome,[5],inactive
same,outcome,[6],inactive
same,outcome,[7],inactive
same,outcome,[8],inactive
same,AC50,[9],20 µM (active) and 27.8 µM (active) and 26.9 µM (active)
same,outcome,[9],inactive
same,outcome,[10],inactive
same,outcome,[11],inactive
same,AC50,[12],30.3 µM (active) and 11.4 µM (active)
same,outcome,[12],inactive
same,outcome,[13],inactive
same,outcome,[14],inactive
same,outcome,[15],inactive
COC(=O)c1c(Cl)nn(C)c1S(=O)(=O)NC(=O)Nc1nc(OC)cc(OC)n1,outcome,[16],inactive
same,outcome,[1],inactive
same,outcome,[2],inactive
same,outcome,[17],inactive
same,outcome,[3],inactive
same,outcome,[4],inactive
same,outcome,[5],inactive
same,outcome,[6],inactive
same,outcome,[7],inactive
same,outcome,[8],inactive
same,outcome,[9],inactive
same,outcome,[10],inactive
same,outcome,[11],inactive
same,outcome,[12],inactive
same,outcome,[18],inactive
same,outcome,[13],inactive
same,outcome,[15],inactive
C[C@]12C[C@H](O)[C@H]3[C@@H](CCC4=CC(=O)CC[C@@]43C)[C@@H]1CC[C@@H]2C(=O)CO,outcome,[16],inactive
same,outcome,[1],inactive
same,AC50,[2],32.7 µM (active) [middle of 4 runs]
same,outcome,[17],inactive
same,outcome,[3],inactive
same,outcome,[4],inactive
same,outcome,[5],inactive
same,outcome,[6],inactive
same,outcome,[7],inactive
same,outcome,[8],inactive
same,outcome,[9],inactive
same,outcome,[10],inactive
same,outcome,[11],inactive
same,AC50,[18],100 µM (active) and 49.6 µM (active)
same,outcome,[18],inactive
same,outcome,[13],inactive
same,outcome,[14],inactive
O=C(Nc1ccc([N+](=O)[O-])cc1Cl)c1cc(Cl)ccc1O,AC50,[16],700 nM (active)
same,outcome,[1],inactive
same,AC50,[2],426 nM (active)
same,outcome,[17],inactive
same,AC50,[3],1.19 µM (active)
same,outcome,[4],inactive
same,AC50,[5],700 nM (active)
same,AC50,[6],700 nM (active)
same,outcome,[7],inactive
same,outcome,[8],inactive
same,outcome,[9],inactive
same,outcome,[10],inactive
same,outcome,[11],inactive
same,AC50,[13],493 nM (active)
same,outcome,[14],inactive
CCCN(CCC)C(=O)SCC,outcome,[16],inactive
same,outcome,[1],inactive
same,outcome,[2],inactive
same,outcome,[3],inactive
same,outcome,[4],inactive
same,outcome,[5],inactive
same,outcome,[6],inactive
same,outcome,[7],inactive
same,outcome,[8],inactive
same,outcome,[9],inactive
same,outcome,[10],inactive
same,outcome,[11],inactive
same,outcome,[12],inactive
same,outcome,[19],inactive
same,outcome,[18],inactive
same,outcome,[13],inactive
same,outcome,[14],inactive
same,outcome,[15],inactive
